# Data: PubChem BioAssay AID1259422 (The Scripps Research Institute Molecular Screening Center, 2018)
# “And” between values parts separate entries of the source, which are not always exact repeats. Identical values can stand only once. About 9,300 (1.5%) of roughly 640,000 compounds were called active. The sample as a whole holds a higher share of actives than the screen did. A number with no mark means an inactive call. Rule as the data show it: active = inhibition above about 32%; inactive = the rest.
# Assay: TEAD-YAP interaction inhibition, primary screen, TEAD-YAP interaction inhibitor project, luminescence, HEK-TIYL cells (AID 1259422);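 also: 0% = median of test compound wells and 100% = reference inhibitor wells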
# Conditions: TEAD-Gal4/YAP UAS-luciferase luminescence, at 9.12 µM, hits give high values
row,SMILES,inhibition
1,CCOC(=O)c1cccc(NC(=O)COc2ccccc2Br)c1,54.5% (active)
2,Cc1cccc2c1[nH]c1nc(N/N=C\c3ccc(O)cc3)nnc12,-16.6%
3,CC(NS(=O)(=O)c1cc(Cl)ccc1Cl)C(=O)Nc1ccc2c(c1)OCCO2 (stereo not drawn),-9.66%
4,COc1ccccc1Nc1ncnc2c1cnn2-c1ccc(C)cc1,-73%
5,CN1CCN(c2cc(NCCCC(=O)O)c3c4c(onc24)-c2ccccc2C3=O)CC1,11.3%
6,Cn1nnnc1-c1ccc(Nc2nccc(-c3ccc(N4CCC(O)CC4)c(C#N)c3)n2)cc1,37.5% (active)
7,Cc1cc(C)cc(Cn2c(NCc3ccncc3)cc(=O)n(C)c2=O)c1,33.7% (active)
8,N=C1c2ccccc2CN1NC(=O)c1ccccc1-n1cccc1,11.5%
9,O=C1CN(c2ccccc2F)C(=O)CN1/N=C/c1ccccc1Cl,-10.8%
10,CCC(Oc1ccccc1)C(=O)NC(C)C (stereo not drawn),12.4%
11,Cc1ccc(-c2ncn(-c3ccc(Nc4nccc(-c5cc(F)cc(N6CCOCC6)c5)n4)cc3)n2)nc1,8.1%
12,CC(=O)Oc1cccc(C(=O)Nc2ccccc2Br)c1,14.5%
13,CCCCOC(=O)C(C)Oc1ccc2c(=O)c(-c3ccc(Cl)cc3)coc2c1 (stereo not drawn),-32.8%
14,COc1cc(Nc2nc(Nc3cccc(N(C)C)c3)nc3nc[nH]c23)cc(OC)c1OC,46% (active)
15,CN1C(C)(C)CC(N(C)S(C)(=O)=O)CC1(C)C,-1.45%
16,COC(=O)CSc1nnc2c3ccccc3n(CCc3ccccc3)c2n1,-5.74%
17,Cc1ccc(S(=O)(=O)N(C(=O)NC(=O)Nc2ccccc2Cl)c2ccc(Cl)cc2)cc1,-3.29%
18,CC(C)(O)C#CC(O)c1cccc([N+](=O)[O-])c1 (stereo not drawn),-0.86%
19,CCC(Sc1nc(Nc2ccc(F)c(F)c2)c2ccccc2n1)C(=O)Nc1ccc2c(c1)OCO2 (stereo not drawn),6.11%
20,CCNc1nc(Nc2cc(OC)c(OC)c(OC)c2)c2ncn(-c3ccsc3)c2n1,48.6% (active)
21,Cc1cc(C)nc(NS(=O)(=O)c2ccc(N/C=C\C(=O)c3cccs3)cc2)n1,49.6% (active)
22,Cc1cc(-n2c(C)cc(C(=O)COC(=O)c3cc(=O)[nH]c4ccccc34)c2C)no1,-18.6%
23,COc1ccccc1N1CCN(S(=O)(=O)c2ccc(F)c(C(=O)Nc3ccc(C(C)C)cc3)c2)CC1,-4.13%
24,O=C(CNC(=O)c1ccco1)N/N=C/c1ccc(O)c(O)c1,3.54%

row,SMILES,inhibition
1,COC(=O)C1=CN(Cc2ccc(OC)c(OC)c2)C=C(C(=O)OC)C1c1cccc(OCc2ccccc2)c1,55.4% (active)
2,COc1ccc(C)cc1S(=O)(=O)N1CCN(c2cc(-n3ccnc3C)ncn2)CC1,41.4% (active)
3,COC(=O)C1=C(C)NC2=C(C(=O)CC(c3cccs3)C2)C1c1cccc(OCc2ccccc2)c1 (stereo not drawn),15.8%
4,COc1cccc(/C=N/N2CCN(Cc3ccc(C)cc3)CC2)c1,-0.53%
5,Cc1nonc1CN(C)C(=O)c1cc(COc2cccc(C(F)(F)F)c2)on1,-10.6%
6,Cc1ccc(C2=CC(c3ccccc3F)n3nnnc3N2)cc1 (stereo not drawn),-31.7%
7,NC(=O)N/N=C/c1cn(-c2ccccc2)nc1-c1cc2ccccc2oc1=O,40.6% (active)
8,Cc1cccc(NC(=O)c2ccc(C)c(S(=O)(=O)N3CCCC3)c2)c1,-31.9%
9,O=C(Nc1ccc(C23CC4CC(CC(C4)C2)C3)cc1)c1cccs1,85.4% (active)
10,COc1cc(/C=C2/SC(=O)N(C)C2=O)cc(Br)c1OC,-1.8%
11,Clc1ccc(CN2CCN(/N=C/c3c(Cl)nc4ccccn34)CC2)cc1,35.3% (active)
12,Cc1csc2nc(-c3ccc(NC(=O)COc4ccccc4)cc3)cn12,78.2% (active)
13,CCN(Cc1ccccc1)S(=O)(=O)c1cc(C(=O)Nc2cccc(C)c2)ccc1F,51.1% (active)
14,O=C(CSc1cccc[n+]1[O-])Nc1nc2ccccc2s1,3.26%
15,COc1ccccc1-n1cnc2cc(NC(=O)c3ccccc3)ccc21,38% (active)
16,CCC(=O)Oc1ccc(OC)cc1C1Oc2nc(SC)nnc2-c2ccccc2N1C(=O)CC (stereo not drawn),-5.21%
17,CC/C(=N/Nc1nnc2c(n1)[nH]c1ccccc12)c1ccccc1,0.16%
18,NC1=NC(=O)/C(=C\c2ccc3ncccc3c2)S1,52.6% (active)
19,O=C(CSc1nc2[nH]ncc2c(=O)n1-c1ccccc1)Nc1ccc(Br)cc1F,8.04%
20,CN1CCN(NC(=O)c2cc3c(s2)CCCCC3)CC1,12.5%
21,CCOc1ccc(NC(=O)/C(C#N)=C\c2ccc(O)cc2)cc1,-6.14%
22,O=C(Nc1cccc2ccccc12)c1nc2c(nnn2Cc2ccc(F)cc2)c(=O)[nH]1,-2.87%
23,CCOc1ccccc1C1C(C(=O)OC)=C(C)NC2=C1C(=O)CC(c1ccccc1)C2 (stereo not drawn),-5.16%
24,CC[C@]1(O)CC2CN(CCc3c([nH]c4ccccc34)[C@@](C(=O)OC)(c3cc4c(cc3OC)N(C=O)[C@H]3[C@@](O)(C(=O)OC)[C@H](OC(C)=O)[C@]5(CC)C=CCN6CC[C@]43[C@@H]65)C2)C1 (stereo partly drawn),50.8% (active) and 57.9% (active) and 55.9% (active)

row,SMILES,inhibition
1,Cc1nc(-c2ccc(NC(=O)c3cccc(Br)c3)cc2)cs1,-71.4%
2,CCn1c(CNc2c(C)cccc2C)nnc1SCC(N)=O,-2.12%
3,CCOc1cc(/C=C2/C(=N)N3N=C(CC)SC3=NC2=O)cc(Cl)c1OCCOc1ccccc1,-11.5%
4,O=C(CC(O)(C(F)(F)F)C(F)(F)F)Nc1ccc(Cl)c(Cl)c1,58.9% (active)
5,Cc1c(Cl)cccc1N1C(=O)C2C3CCC(C3)C2C1=O (stereo not drawn),3.02%
6,Cc1cc(C)c2c(NCc3ccccc3F)n[nH]c2n1,-16.5%
7,CC(C)c1ccc(OCC(O)CN2CCN(c3ccccn3)CC2)cc1 (stereo not drawn),-5.32%
8,O=c1c2nccnc2[nH]c(=S)n1CCc1ccccc1,32.2% (active)
9,C=CCNS(=O)(=O)c1cc(C(=O)Nc2ccccc2C(F)(F)F)ccc1F,-7.91%
10,COc1cc2nc(/C=C/c3ccco3)oc(=O)c2cc1OC,0.76%
11,CC(=O)Nc1ccc(Nc2nc(Nc3ccncn3)nc3c2ncn3-c2ccsc2)cc1,6.4%
12,O=C(Nc1ccc(Cl)c(C(=O)O)c1)c1ncn[nH]1,1.11%
13,Cc1c(Cl)cccc1NC(=O)NNC(=O)C(N)=O,17%
14,Cn1c(C2COc3ccccc3O2)nc2ccc(-c3cn[nH]c3)cc21 (stereo not drawn),-90.1%
15,COc1ccc(-c2noc(CN(Cc3ccccc3)CC3CC3)n2)c(OC)c1OC,-11.8%
16,COc1ccc(-c2nc3ccccc3n2Cc2ccccc2)cc1OC,-0.42%
17,COc1cc(OC)cc(C(=O)N/N=C(\C)CC(=O)Nc2ccccc2-c2ccccc2)c1,51.5% (active)
18,Cn1c(=O)c(=O)n(C)c2cc(S(=O)(=O)N3CCCc4ccccc43)ccc21,-1.32%
19,CCN1CCCC1CNC(=O)CSCc1nc(-c2ccccc2F)oc1C (stereo not drawn),-9.37%
20,COc1cc(NC(=O)c2sc3ncn(Cc4ccccc4Cl)c(=O)c3c2C)cc(OC)c1OC,0.99%
21,Cc1cc(NC(=O)COc2ccccc2Br)no1,-74.2%
22,COc1cc(OC)c(-n2c(C)cc(/C=C3/C(=N)N4C=CSC4=NC3=O)c2C)cc1Cl,-0.88%
23,COc1ccc2nc(N3CCC(NCc4cccc(F)c4F)CC3)nc(C)c2c1,5.35%
24,O=C(NCCc1ccccc1)c1csc(Nc2ccccc2)n1,-24.6%

row,SMILES,inhibition
1,COc1ccc(-c2csc(=Nc3ccccc3)n2C)cc1,-28.4%
2,CSc1ccccc1NC(=O)Cn1nc(C)c([N+](=O)[O-])c1C,-7.74%
3,COc1ccccc1N1C(=O)C2C(C(C)=O)=NN(c3cccc(Cl)c3)C2C1=O (stereo not drawn),2.39%
4,CC(C(=O)N(C)c1ccccc1)N1C(=O)NC(c2ccccc2)(c2ccccc2)C1=O (stereo not drawn),6.96%
5,CN(C)C(=O)c1cc(CNCCCc2ccccc2)cc(NC(=O)c2ccccn2)c1,-3.43%
6,O=C(c1ccc([N+](=O)[O-])cc1)N1CCN(c2cccc(Cl)c2)CC1,-1.04%
7,COc1ccc(-c2nc(CSCC(=O)NC3CCCCCC3)c(C)o2)cc1OC,2.93%
8,COc1ccc(-c2nc3c(C#N)c(CC#N)nn3cc2C)cc1F,7.27%
9,CC(C)CCNS(=O)(=O)c1ccc2[nH]c3nc4nc(-c5ccc(Br)cc5)cn4nc3c2c1,6.91%
10,C=CCn1c(SCC(=O)N2CCOCC2)nc2scc(-c3ccccc3Cl)c2c1=O,49.9% (active)
11,CCOC(=O)C1=C(Cl)c2ccccc2NC1Cl (stereo not drawn),2.33%
12,CS(=O)(=O)c1ccc2nc(NC(=O)CSc3ccccc3)sc2c1,7.95%
13,O=C(Nc1cccc(NC(=O)c2cccc(Cl)c2Cl)c1)c1ccco1,-0.83%
14,O=C(COc1ccc(Cl)cc1Cl)N1CCCc2ccccc21,-11.7%
15,O=c1c2cc(Cl)ccc2[nH]c(=S)n1Cc1cccnc1,-1.08%
16,Cc1cc(C)c(S(=O)(=O)N2CCOCC2)c(C)c1[N+](=O)[O-],-0.25%
17,CCN(CC)c1ccc(NC(=O)c2ccccc2O)cc1,-31.2%
18,COc1ccc(-n2ncc3c(Nc4ccc(F)c(Cl)c4)ncnc32)cc1,13.3%
19,Cc1ccc(C(=O)NCCNc2ccc([N+](=O)[O-])cc2)cc1,1.76%
20,COc1ccc(S(=O)(=O)N2CCc3ccccc3C2)cc1Cl,14.1%
21,CN(C(=S)Nc1ccc(Cl)cc1)c1c(N)n(Cc2ccccc2)c(=O)[nH]c1=O,-0.81%
